# The campaign covered roughly 16,000 compounds. About 4,000 (25%) were called active. Roughly 26% stayed inconclusive and do not appear here. Only a sample is shown. Values without a mark were called inactive. The call rests on the fitted dose curve; in most records, active means well fitted curve in the direction sought with a large enough effect; inconclusive means small, poorly fitted or top-dose-only effect, or effect the other way; inactive means no such curve, though single readings can be large or run the other way.
# Biological target: Cytochrome P450 2C9 (Homo sapiens) (UniProt P11712)
# Assay: Cytochrome panel assay with activity outcomes
# Settings: recombinant CYP, pro-luciferin dealkylation, luminescence, p450-cyp2c9; series mostly up to 57.1 µM; activity, negative = inhibition: at the top concentration
# On the % scale 0 is the no-effect control and ±100 the full control effect.
# Chain of Cytochrome P450 2C9 (Homo sapiens) (P11712 whole entry, looked up): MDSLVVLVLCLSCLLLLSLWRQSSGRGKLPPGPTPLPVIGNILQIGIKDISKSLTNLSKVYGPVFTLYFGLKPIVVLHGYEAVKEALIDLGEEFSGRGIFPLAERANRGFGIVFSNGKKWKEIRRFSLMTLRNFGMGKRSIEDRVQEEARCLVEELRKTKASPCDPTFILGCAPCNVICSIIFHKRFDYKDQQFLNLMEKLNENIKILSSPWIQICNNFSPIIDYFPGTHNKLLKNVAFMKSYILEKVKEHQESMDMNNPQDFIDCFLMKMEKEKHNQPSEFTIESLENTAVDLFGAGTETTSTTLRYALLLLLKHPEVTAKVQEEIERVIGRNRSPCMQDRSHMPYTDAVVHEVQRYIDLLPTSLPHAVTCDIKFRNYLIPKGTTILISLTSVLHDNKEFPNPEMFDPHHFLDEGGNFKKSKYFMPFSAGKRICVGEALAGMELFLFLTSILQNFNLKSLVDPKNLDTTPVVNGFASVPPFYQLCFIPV
SMILES,"activity, negative = inhibition",AC50
Cc1ccc(-n2nnnc2-c2cnc3ccc(Cl)cc3c2-c2ccccc2)cc1,–,8.91 µM (active)
COc1ccc(-c2cc(C(=O)Nc3cc(OC)c(OC)c(OC)c3)no2)cc1OC,-6.73%,–
C=CCn1c(SCc2ccc3c(c2)OCO3)nc2scc(-c3ccco3)c2c1=O,-29.6%,–
CCc1ccc(N2CC(C(=O)N/N=C/c3cccc([N+](=O)[O-])c3)CC2=O)cc1 (stereo unspecified),–,3.55 µM (active)
C[C@H](O)[C@H](O)[C@@H]1CNc2nc(N)[nH]c(=O)c2N1,22%,–
O=C(Nc1cccc2ncccc12)c1cccc(F)c1,29.7%,–
CC(=O)OC[C@@H]1O[C@H](C/C=N\OCC[C@H]2C=C[C@H](OC(C)=O)[C@@H](COC(C)=O)O2)C=C[C@@H]1OC(C)=O,19.9% [at 11.4 µM],–
Cc1cccc(CNc2cc(-c3c(C)noc3C)ncn2)c1,-2.84% [at 2.29 µM],–
COc1ccccc1NC(=S)NCCc1ccccc1,-25%,–
Cc1ccccc1-c1nccc(NCc2cccs2)n1,-17.9% [at 2.29 µM],–
O=C(COc1cccc(NC(=O)c2cccc([N+](=O)[O-])c2)c1)c1ccc(Br)cc1,–,0.891 µM (active)
CCc1ccc(NC(=O)c2cc(C(C)C)on2)cc1,-27.1%,–
O=c1[nH]c(SCc2c(Cl)c(Cl)c(Cl)c(Cl)c2Cl)nc(=S)[nH]1,–,1.26 µM (active)
NCCS,-13.1%,–
Cc1ccc(S(=O)(=O)O[C@@H]2[C@H]([C@@H]3COC(C)(C)O3)O[C@H]3OC(C)(C)O[C@@H]32)cc1,4.54% [at 11.4 µM],–
CC(C)=CCC/C(C)=C/CO/N=C1/C[C@@H](O)[C@@H](O)[C@@H]2[C@@H]3C(=O)N(C4CCCCC4)C(=O)[C@H]3CC[C@@H]12,-8.91% [at 11.4 µM],–
O=C1CCCc2ccccc2N1Cc1ccccc1Cl,–,10 µM (active)
CCC/C=C(\CCC)C(NC(=O)c1cccs1)c1ccc(C(=O)OC)cc1 (stereo unspecified),–,2 µM (active)
N=c1nc(N)nc(N)n1-c1ccc(S(N)(=O)=O)cc1,-1.26% [at 11.4 µM],–

SMILES,"activity, negative = inhibition",AC50
CC(C)(C)NS(=O)(=O)c1ccc(NC(=O)c2cc(-c3ccccc3)nc3ccccc23)cc1,–,6.31 µM (active)
CC(C)OC(=O)CN1CCN(C2c3ccccc3-c3ccccc32)CC1,–,14.1 µM (active)
CCCN1C(=O)C(NC(C)=O)c2cc(OC)ccc21 (stereo unspecified),-24%,–
CCOC(=O)c1cnn(CCOC(=O)C(C)(C)C)c1NC(=O)C(C)(C)C,-32.9%,–
Cc1ccc(CNCC(O)(c2ccc(F)cc2)c2ccc(F)cc2)cc1,–,25.1 µM (active)
Cc1cc(C(=O)NNC(=S)NC(C)c2ccccc2)c2ccccc2n1 (stereo unspecified),–,3.16 µM (active)
COc1ccccc1NC(=O)Nc1nc(-c2cccnc2)nc2ccccc12,25.8%,–
Cc1ccc(S(=O)(=O)/C=C\C#N)cc1,–,12.6 µM (active)
COc1cc(C(=O)NCCC(=O)NCc2ccc3c(c2)OCO3)cc(OC)c1OC,-28.6%,–
Cc1nc(CN2CCCCC2)c(O)c(=O)[nH]1,7.96% [at 11.4 µM],–
Cc1cccc(Nc2cc(Cl)nc(SCC(=O)O)n2)c1C,-23.8%,–
O=C(O)[C@@H]1[C@@H](C(=O)NCc2cccnc2)[C@@H]2C=C[C@@H]1O2,0.756% [at 11.4 µM],–
O=C(O)Cc1ccc(O)c(O)c1,-21.4%,–
COc1ccccc1CNCCCCCCNCCCCCCCCNCCCCCCNCc1ccccc1OC,5.66%,–
N#CC(c1ccc(Cl)cc1)(c1ncc(C(F)(F)F)cc1Cl)N1CCOCC1 (stereo unspecified),–,10 µM (active)
O=C(O)CCNc1ncnc2nc[nH]c12,23.7% [at 11.4 µM],–
COC(=O)[C@H]1C[C@@H]1[C@H](NC(=O)c1cnccn1)c1ccccc1,–,inactive
CC[C@@]1([N+](=O)[O-])C[C@H]2C=C[C@@H]1C2,-0.495% [at 11.4 µM],–
COc1c(N2CCN(C(=S)Nc3ccc(F)cc3)C(C)C2)c(F)cc2c(=O)c(C(=O)O)cn(C3CC3)c12 (stereo unspecified),-20.8%,–

SMILES,"activity, negative = inhibition",AC50
CN(C)Cc1ccccc1-c1ccc2ncnc(N(C)C)c2c1,9.43% [at 2.29 µM],–
CCOC(=O)CN1C(=O)Nc2ccc(Br)cc2C1c1ccccc1 (stereo unspecified),–,6.31 µM (active)
O=C(c1ccccc1)c1ccc2nc(-c3ccc(NC(=O)c4ccccc4Br)cc3)[nH]c2c1,–,2 µM (active)
CCOc1ccc(CCNC(=O)C2CCN(S(=O)(=O)CC)CC2)cc1OCC,-11.3%,–
S=C(Nc1ccc2c(c1)Cc1ccccc1-2)Nc1ccc2c(c1)Cc1ccccc1-2,1.69% [at 11.4 µM],–
C#CCCCO/N=C1/C[C@@H](O)[C@@H](O)[C@@H]2[C@@H]3C(=O)N(C4CCCCC4)C(=O)[C@H]3CC[C@@H]12,-15% [at 11.4 µM],–
Cc1n[nH]c(C)c1N=Nc1cc(Cl)ccc1Cl,1.79%,–
CC1CCN(c2cc(N3CCC(C)CC3)c([N+](=O)[O-])cc2/C=C(\C#N)c2nn(-c3ccccc3)c(N)c2C#N)CC1,–,0.224 µM (active)
C[C@@]1(CCOCc2ccccc2)NC(=O)NC1=O,-8.7% [at 11.4 µM],–
O=C(Nc1ccc2c(c1)OCCO2)C1CCN(C(=O)c2ccccc2)CC1,-40.1%,–
Cc1ccc(NC(=O)CN(C)C(=O)CSc2n[nH]c(N)n2)cc1,-22.5%,–
O=C1[C@H]2[C@H]3[C@H](O)[C@H](O)C/C(=N/OC[C@@H](O)COCc4ccco4)[C@@H]3CC[C@@H]2C(=O)N1Cc1ccc2c(c1)OCO2,3.23% [at 11.4 µM],–
COCCCNC(=O)/C=C/c1ccc(Cl)cc1,-22.2%,–
CC1=NN(c2ccccc2)C(=O)C1C(=O)c1ccc(Cl)cc1 (stereo unspecified),–,0.562 µM (active)
COc1cc(/C=C(\C#N)C(N)=O)cc(CSc2nc3ccccc3s2)c1O,-7.23%,–
COCC(=O)N1CCC2(CC1)CCN(c1ccccn1)CC2,-6.99%,–
Cc1ccccc1NS(=O)(=O)c1ccc2[nH]cc(C(=O)N(C)Cc3ccco3)c(=O)c2c1,–,12.6 µM (active)
Cc1ccc(S(=O)(=O)/N=C2/NC(=O)/C(=C/c3cccnc3)S2)cc1,–,0.0794 µM (active)
